# Bioassay records (PubChem BioAssay)
# This excerpt belongs to a sample that is enriched for hits.
# ST2 IL33 inh: inhibitors of human ST2 (IL1RL1) binding to IL-33, primary screen, biochemical, AlphaLISA; inhibition, % for hits at 17 µM; hit rate 2.3% among 78,000; AID 1259354, 2018; Interleukin-1 receptor-like 1 (Homo sapiens), Q01638; AlphaLISA ST2-Fc/biotin-IL-33 interaction, 1 h; in the data active = inhibition above about 30%
# Target sequence (Q01638 whole entry, looked up): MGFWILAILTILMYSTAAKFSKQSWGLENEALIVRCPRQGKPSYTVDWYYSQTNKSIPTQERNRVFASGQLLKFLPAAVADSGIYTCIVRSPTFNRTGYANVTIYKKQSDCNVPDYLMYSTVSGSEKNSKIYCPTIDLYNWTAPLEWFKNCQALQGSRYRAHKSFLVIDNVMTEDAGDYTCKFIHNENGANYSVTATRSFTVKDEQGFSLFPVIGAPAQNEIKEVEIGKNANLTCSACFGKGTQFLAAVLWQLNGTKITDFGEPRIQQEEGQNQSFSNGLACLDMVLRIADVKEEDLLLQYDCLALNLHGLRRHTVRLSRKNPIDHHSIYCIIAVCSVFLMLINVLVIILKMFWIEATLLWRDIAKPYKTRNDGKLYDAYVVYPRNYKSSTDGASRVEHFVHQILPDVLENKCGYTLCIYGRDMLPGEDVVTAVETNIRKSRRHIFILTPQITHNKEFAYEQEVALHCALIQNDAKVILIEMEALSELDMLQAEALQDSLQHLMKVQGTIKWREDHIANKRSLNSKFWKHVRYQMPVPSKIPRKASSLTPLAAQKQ
# Numbers without * were called inactive; i = inactive; ! = not confirmed by another sample.
SMILES,ST2 IL33 inh
Cc1nn(-c2ccccc2)c(Cl)c1C(=O)Nc1cccc(Cl)c1,i
Cc1cc(C)cc(Oc2coc3c(CN4CCC(C)CC4)c(O)ccc3c2=O)c1,i
O=S(=O)(c1ccccc1)c1nc(-c2ccc(F)cc2)oc1NCc1ccccc1,i
O=C1CCC(=O)N1c1ccc(Cc2ccc(N3C(=O)CCC3=O)cc2)cc1,i
COc1ccc(/C=c2\sc3n(c2=O)CN(c2ccc(C)cc2)CN=3)cc1,31%*
COc1cc(O)c(CCC(=O)O)cc1C1OC(=O)C(C)(O)C1O (stereo not drawn),i
COCCn1c(CNS(=O)(=O)c2cccc([N+](=O)[O-])c2)nc2cccnc21,i
O=C(c1ccc2c(c1)C1C=CCC1C(c1cccc([N+](=O)[O-])c1)N2)N1CCCCC1 (stereo not drawn),38%*
c1cnc2c(c1)nc(-c1ccncc1)n2CCN1CCNCC1,i
CC1CCc2cc(F)ccc2N1C(=O)c1ccc([N+](=O)[O-])cc1 (stereo not drawn),i
O=C1OC(c2ccccc2)=C/C1=C\c1c(Cl)cccc1Cl,46%*
O=C1C(=O)N(c2nccs2)C(c2ccccc2F)C1=C(O)c1ccc([N+](=O)[O-])cc1 (stereo not drawn),i
O=C(NC1CCCCCCC1)C1c2ccccc2C(=O)N1CCCN1CCOCC1 (stereo not drawn),i
CCOC(=O)C(C)Sc1nc2c(c(=O)n1-c1ccc(F)cc1)SCC2 (stereo not drawn),i
Cc1ccc(-c2csc(/C(C#N)=C/c3cccnc3)n2)c(C)c1,34%*
COc1cc(NCCNC(=O)c2ccncc2)ncn1,i
O=C(NC1CCCC1)c1ccc2c(c1)ncn2C1CCCCCC1,i
CCOC(=O)C1=C(CC)NC2=C(C(=O)CCC2)C1c1ccccc1 (stereo not drawn),i
CC(C)Nc1ccnc(-c2ccc3c(c2)OCO3)n1,i
CC(C)C(NC(=O)C1CCCCC1)C(=O)Nc1ccc(F)c(Cl)c1 (stereo not drawn),i
O=C(/C=C/c1ccncc1)N1CCCC(N2CCN(c3cccc(Cl)c3)CC2)C1 (stereo not drawn),i
COC(=O)CN1C(=O)C2CCCCN2C(=O)c2ccccc21 (stereo not drawn),i
COc1ccc(N2CCCS2(=O)=O)cc1NC(=O)c1ccccc1Br,i
Cc1ccc(C)c(S(=O)(=O)N=C2C=C(Br)C(=O)c3ccccc32)c1,34%*
COc1ccc(O)c(C=Nc2c(C)n(C)n(-c3ccccc3)c2=O)c1,i
SMILES,ST2 IL33 inh
N#C/C(=C\c1cccs1)c1nc(-c2cccs2)cs1,64%*
CC(=O)NCCCc1nc2ccccc2n1C,i
CCOc1ccc(CC(=O)Nc2ccccc2C(N)=O)cc1OCC,i
COc1cc(=O)n2c(c1C(=O)Nc1cnc3n1CCCC3)CCNCC2,i
CCn1c(C(C)NC(C)=O)nc2ccccc21 (stereo not drawn),i
O=C(CN1CCCCCC1)N1CCCc2c1c(=O)oc1ccc(O)cc21,i
COc1cc(NC(=O)C(C)Oc2ccccc2)c(OC)cc1NC(=O)C(C)Oc1ccccc1 (stereo not drawn),i
CCOc1ccc(NC(=O)c2c(-c3ccccc3)noc2C)c([N+](=O)[O-])c1,38%*
CCOC(=O)C1C(=O)C=C(c2ccc(OC)c(OC)c2)CC1c1ccc(C)cc1 (stereo not drawn),i
CCOc1ccc(NC(=O)c2oc3ccccc3c2NC(=O)c2cc3ccccc3oc2=O)cc1,i
O=C(O)c1cccc(NC2=CC(=NS(=O)(=O)c3ccc(F)cc3)c3ccccc3C2=O)c1,45%*
COc1ccc(S(=O)(=O)NCC(c2cccnc2)N2CCN(c3ccccc3F)CC2)cc1 (stereo not drawn),i
Cc1ccc(S(=O)(=O)ON=C2C=CC(=O)C=C2)cc1,47%*
Cc1ccc(-c2nc(S(=O)(=O)c3ccc(C)cc3)c(N3CCOCC3)o2)cc1,i
Cc1c(C)n(CC(O)CNc2ccc(Br)cc2)c2ccccc12 (stereo not drawn),31%*
COc1ccc(-n2nc(C(=O)O)c3ccccc3c2=O)c(OC)c1,i
O=C(Cc1ccccc1)N(c1ccccc1)c1ccccc1,i
CC(=O)c1ccc(NC(=O)c2ccccc2F)cc1,i
CC(C)NC(=O)C1CCN(C2CCN(Cc3cc(Cl)ccc3O)CC2)CC1,i
Cn1c(-c2c(-c3ccccc3)ncn2CCF)nc2ccccc21,i
CCOC(=O)C1(CCCc2ccccc2)CCN(C(=O)c2cc(CC(C)C)nc(C)n2)CC1,i
COc1ccc2cc(-c3[nH]ncc3CN3CCN(c4ccc(Cl)cn4)CC3)ccc2c1,i
CCOc1ccc(C(=O)N2CCN=C2SCc2ccc(C)cc2)cc1,i
COc1ccc(CCN2CC(NC(=O)NC3CCCCC3)CC2=O)cc1 (stereo not drawn),i
COc1cc(/C=C2/SC(=O)NC2=O)c([N+](=O)[O-])cc1OC,i
COc1cc(/C=C2\C(=O)N(c3ccc(Cl)c(C(=O)O)c3)N=C2C)cc(Br)c1O,75%*
O=C(NCc1ccc2c(c1)OCO2)c1cc2ccccc2c(=O)o1,i
COc1ccc(Cl)cc1NC(=O)CSc1nnc(COc2cccc(C)c2)o1,i
NC(=O)N1CCN(C(=O)c2ccc(CSc3ccccn3)cc2)CC1,i
COc1ccc(CN[C@H]2C[C@H]3C(=O)NC[C@@H](CCC(=O)N4CCN(c5ccccn5)CC4)N3C2)cc1,i
